Assay results taken from PubChem BioAssay (NCI).
This is part of a sample that, as a whole, favours compounds with a hit. Of some 83,000 tested, about 20% had one in any assay.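 The endpoint reported here, percent growth, reads 100 for growth as untreated, 0 for no net growth and -100 for all cells dead.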 Active and inactive are the calls of the source. Rule for the calls: active = growth percent below 10; inactive = the rest.

Tested on: SK-MEL-28 melanoma
Assay: NCI-60 one-dose screen, 48 h (100 = growth as untreated, 0 = no growth, -100 = all killed)
Conditions: 10 µM unless noted

Compound | growth
CCc1ccc(OCc2ccccc2C(=O)Nc2ccc3nc(C)cc(N)c3c2)cc1 | -93.9% (active)
Nc1cccc(C(=O)Nc2ccc3c(O)c(N=Nc4ccc(N=Nc5ccc(S(=O)(=O)O)cc5)cc4)c(S(=O)(=O)O)cc3c2)c1 | 107% (inactive)
COc1cc(NCC(=O)Nc2cc(Nc3cccc(C(F)(F)F)c3)ncn2)c(Cl)c(OC)c1Cl | 105% (inactive)
CC1CCCN(CCCCCOc2ccc3oc4ccccc4c(=O)c3c2)C1 (configuration not stated) | 45% (inactive)
CCCn1c(N)c(C(N)=O)sc1=S | 105% (inactive)
CCOC(=O)c1sc(/N=C2\NC(=O)/C(=C/c3ccc(N4CCN(C)CC4)cc3)S2)nc1C | 113% (inactive)
CN(C)C1=NCCN1 | 113% (inactive)
CCOC(=O)c1ccc(Nc2ncnc3ccc(NC(=O)c4ccccc4)cc23)cc1 | 89.6% (inactive)
N#CC1C(c2ccc(Cl)cc2)=Nc2c(c(-c3ccccc3)nn2-c2ccccc2)C12C(=O)Nc1ccc(Cl)cc12 (configuration not stated) | 52% (inactive)
C#C[C@@]1(O)[C@@H](CO)O[C@@H](n2ccc3c(N)ncnc32)[C@@H]1O | 63.6% (inactive)
CN(C)CCCn1c2c(c3cc(-c4cccc(S(N)(=O)=O)c4)ccc3c1=O)C(=O)c1ccccc1-2 | 113% (inactive)
C=C1C(=O)O[C@H]2[C@H]1CC/C(COC(=O)/C=C/c1cccnc1)=C\CC[C@@]1(C)O[C@@H]21 | 43.7% (inactive)
C#C[C@@]1(O)[C@@H](CO)O[C@@H](n2cc(Cl)c3c(N)ncnc32)[C@@H]1O | 42.6% (inactive)
CCOc1ccc(C2N(c3cc(OC)c(OC)c(OC)c3)C(=O)C2(F)F)cc1 (configuration not stated) | 66.8% (inactive)
O=C1C(Cl)=C(NCCCN(CCCNC2=C(Cl)C(=O)c3ccccc3C2=O)C2=C(Cl)C(=O)c3ccccc3C2=O)C(=O)c2ccccc21 | 71.7% (inactive)
COc1ccc(-c2nc(C#N)c(NCC(c3ccc(Cl)cc3)N3CCCCC3)o2)cc1 (configuration not stated) | 94.3% (inactive)
Cc1nc2sc(C(=O)Nc3ccccc3)c(N)c2cc1C(C)O (configuration not stated) | 55.8% (inactive)
O=C1CCC23OC(c4ccccc4N12)C(O)C(O)C3O (configuration not stated) | 118% (inactive)
C=C1C(=O)O[C@H]2[C@H]1CC/C(COC(=O)CCCCC(=O)OC/C1=C/CC[C@@]3(C)O[C@H]3[C@H]3OC(=O)C(=C)[C@@H]3CC1)=C\CC[C@@]1(C)O[C@@H]21 | 76.8% (inactive)

Compound | growth
CC[C@]12C=CCN3CC[C@@]4(c5cc(NC(=O)CCC(=O)O[C@H]6CC[C@H]7[C@@H]8CC[C@H]9CC(=O)CC[C@]9(C)[C@H]8CC[C@]67C)c(OC)cc5N(C)[C@H]4[C@@](O)(C(=O)OC)[C@@H]1OC(C)=O)[C@@H]32 | 92.5% (inactive)
N#CC(C#N)=C1NC(c2ccccc2)=C(c2ccccc2)C(c2ccccc2Cl)=C1C#N | 114% (inactive)
CCCCCCCCCCCCCC1=NCC[N+]1(CCO)Cc1ccccc1 (configuration not stated) | -90.7% (active)
Cc1cc(C)n(-c2nc(-c3cccs3)c(C#N)c(=O)[nH]2)n1 | 99.8% (inactive)
COc1ccc(C2C(c3ccccc3)C(=O)N2c2cc(OC)c(OC)c(OC)c2)cc1I (configuration not stated) | 60.3% (inactive)
CC(C)(C)c1ccc2oc(=O)n(SC(Cl)(Cl)Cl)c2c1 | 112% (inactive)
CCOC(=O)c1c(C)nc2c(c1N)/C(=C/c1ccccn1)C(=O)N2Cc1ccccc1 | -2.42% (active)
O=C(Nc1cccc(-c2cccc(F)c2)c1)C1CCN(Cc2cccc3cccnc23)CC1 | -40.2% (active)
COc1ccc(C(C)c2cc(OC)c(OC)c(OC)c2)cc1 (configuration not stated) | 61.1% (inactive)
Cc1ccc(SC2c3ccc(C)cc3Oc3nc(N)c(C#N)c(N)c32)cc1 (configuration not stated) | 87.7% (inactive)
COC(=O)/C=C/c1cc(OC)c2c(c1)[C@@H](C(=O)OC)[C@H](c1ccc(OC)c(OC)c1)O2 | 63.4% (inactive)
C#CCN(CCCOc1ccc(Cl)cc1Cl)CCCSC(=O)CCCCCN1/C(=C\C=C2/CCCC(/C=C/C3=[N+](CCCCCC(=O)[O-])c4ccccc4C3(C)C)=C2Cl)C(C)(C)c2ccccc21 | -9.83% (active)
O=C1NCc2ccc3c(-c4cccc(Cl)c4)c[nH]c3c21 | 62.2% (inactive)
O=C(/C(=C\c1c(-c2ccccc2)[nH]c2ccccc12)S(=O)(=O)c1ccccc1)c1ccccc1 | 76.2% (inactive)
N#Cc1c(-c2ccc(F)cc2)nc(N=Nc2c(O)[nH]c3ccccc23)nc1N1CCOCC1 | 72.3% (inactive)
CC(=O)OC[C@]12CC[C@@H](c3cn(Cc4ccc(Cn5cc([C@@H]6CC[C@]7(COC(C)=O)CC[C@]8(C)[C@H](CC[C@@H]9[C@@]%10(C)CC[C@H](OC(C)=O)C(C)(C)[C@@H]%10CC[C@]98C)[C@@H]67)nn5)cc4)nn3)[C@@H]1[C@H]1CC[C@@H]3[C@@]4(C)CC[C@H](OC(C)=O)C(C)(C)[C@@H]4CC[C@@]3(C)[C@]1(C)CC2 | 99.8% (inactive)
Cc1c(Br)cccc1NC(=O)c1sc2nc3c(cc2c1N)CN(Cc1ccccc1)CC3 | 53.8% (inactive)
COc1cccc(C(=O)OCCn2nc3c4c(cccc42)C(=O)c2ccccc2-3)c1O | 72.5% (inactive)
